Test results as given in PubChem BioAssay (EPA / NIEHS).
Records with an inconclusive call do not appear. Calls of active or inactive are those of the source. The calls were made as follows: active = hit-call score of the fitted dose curve at least 0.9, where 1 is the maximum; inconclusive = response in the unintended direction; inactive = score below 0.9.

assay: CCTE_Shafer_MEA_acute_LDH: CCTE's Lactate Dehydrogenase Assay for Cytotoxicity in the Neural Acute Assay, Shafer Lab (AID 2284086);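 also: active means LDH release rises above DMSO vehicle level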
Description: CCTE_Shafer_MEA_acute assay is conducted using Axion Biosystems 48 well microelectrode array (MEA) plates and Maestro recording system. Each well of the MEA plate contains a grid of 16 microelectrodes embedded in the culture surface. Electrically active cells, such as neurons, can be cultured over the electrodes, and electrical activity in these cells can be recorded extracellularly. The spontaneous firing of neurons is captured from each electrode on a microsecond timescale providing both temporally and spatially precise data. […] The CCTE_Shafer_MEA_acute assay uses primary cultures of rat cortical neurons. As these cultures mature over time, neural networks develop functional activity and form cohesive networks in which electrical activity can be highly coordinated. Baseline 40-minute recordings are made on days post-plating 13 or 15, followed by a secondary 40-minute recording after chemical exposure.CCTE_Shafer_MEA_acute_LDH is a component of the CCTE_Shafer_MEA_acute assay. It measures the lactate dehydrogenase enzyme activity using spectrophotometry.Data from the assay component CCTE_Shafer_MEA_acute_LDH was analyzed into 1 assay endpoint. This assay endpoint, CCTE_Shafer_MEA_acute_LDH, was analyzed in the positive analysis fitting direction relative to DMSO as the negative control and baseline of activity. Using a type of viability reporter, gain-of-signal activity can be used to understand cell viability.
Immediately following the 40 min recording in the presence of compounds, 50 uL of media was removed from each well and transferred to a sterile 96-well plate. This was used to determine LDH released from cells during compound exposure using a kit from Promega where absorbance was determined in a Molecular Devices VersaMax plate reader at 490 nm.

Structure (SMILES)	outcome
OC1OC[C@@H](O)[C@H](O)[C@H]1O (stereo not given in full)	inactive
OC[C@H]1O[C@H](O[C@]2(CCl)O[C@H](CCl)[C@@H](O)[C@@H]2O)[C@H](O)[C@@H](O)[C@H]1Cl	inactive
CC(C)(COC(=O)c1ccccc1)COC(=O)c1ccccc1	inactive
CC(=O)OCCC(C)CC(C)(C)C (stereo not given)	inactive
C=C[Si](OCC)(OCC)OCC	inactive
NCCNCCN	inactive
COc1cc(C=O)ccc1OC(=O)C(C)C	inactive
CN(C)C(=N)N=C(N)N	inactive
Cc1cc(C2(c3cc(C)c(O)cc3C)OS(=O)(=O)c3ccccc32)c(C)cc1O	inactive
C=CCOC(=O)CCC1CCCCC1	inactive
CC(=O)[C@H]1CC[C@H]2[C@@H]3CC=C4C[C@@H](O)CC[C@]4(C)[C@H]3CC[C@]12C	inactive
CCCCCCCCC=O	inactive
CC[Si](OC(C)=O)(OC(C)=O)OC(C)=O	inactive
CCC(=O)OCc1ccccc1	inactive
C[C@H]1C[C@@H]2[C@H]([C@@H](O)C[C@@]3(C)[C@H]2CC[C@]3(O)C(=O)CO)[C@@]2(C)C=CC(=O)C=C12	inactive
